Experimental findings from PubChem BioAssay AID1347414 (National Center for Advancing Translational Sciences (NCATS), 2020) are described below.

Records with an inconclusive call do not appear. Entries that show only a call come without a potency. The source made the active and inactive calls. The call rests on the fitted dose curve; in most records, active means well fitted inhibition curve with a large enough effect; inconclusive means small, poorly fitted or top-dose-only effect; inactive means no such curve, though single readings can be large or run the other way.
Potency means the concentration at half of the fitted maximal effect.

A short description of this test: qHTS to identify inhibitors of the type 1 interferon - major histocompatibility complex class I in skeletal muscle: Secondary screen by immunofluorescence. Further: nearly all actives have a fitted effect of over 70% in size. The note with it: C25cl48 myoblasts, IFN-b induced HLA-ABC immunofluorescence, 24 h, Viability; series mostly up to 49.8 µM. An excerpt:
Assay Submitter (PI): Travis B. Kinder Ph.D. & James Inglese Ph.D. Assay Development and Screening Technology Laboratory (ADST) National Center for Advancing Translational Sciences (NCATS), Rockville, MD National Institute of Health (NIH), Bethesda, Maryland Idiopathic inflammatory myopathies, collectively referred to as myositis, are a group of rare autoimmune diseases characterized by skeletal muscle inflammation, weakness, and usually accompanied by systemic pathologies of the skin, lungs, or vasculature. Current immunosuppressive therapies and glucocorticoids are often not curative and are accompanied by harsh side effects, especially in children with juvenile myositis. We initiated a drug repurposing and development program to identify more targeted, less toxic therapeutics to treat myositis. Although its cause is not known, muscle from a subset of patients have an abundance of the inflammatory type 1 interferon (IFN) and a down-stream product major histocompatibility complex class I (MHC class I), which are both thought to contribute to damage and weakness. We conducted quantitative high throughput screening (qHTS) on 6,576 compounds (4,679 unique) through a series of cell-based assays to identify those that inhibit the IFN-stimulated expression of MHC class I in muscle precursor cells (myoblasts). The compound identification and evaluation strategy utilized a primary screen with reporter-tagged MHC class I in genome-engineered myoblasts, ATP content counter screen for viability, HLA-ABC immunofluorescence secondary screen, and HLA-B RT-qPCR tertiary screen. To verify activity of compounds identified by qHTS in HLA-B HiBit reporter cells, compounds were assayed by high throughput HLA-ABC immunofluorescence. Briefly, 216 compounds identified from primary and counter screening as inhibitory with minimal cytotoxicity were dispensed into black/clear bottom […] using acoustic dispensing in an 11-point, 1:3 titration with a high final concentration of 50 uM. Normal immortalized human myoblasts C25cl48 were added to the plates with 4.0 ng/ml human IFN-beta for 24 hours, fixed, stained by immunofluorescence for HLA-ABC protein, nuclei, and cell body, and analyzed by laser scanning cytometry as described by Auld et al., 2006. References: Auld DS, Johnson RL, Zhang Y, Veith H, Jadhav A, Yasgar A, Simeonov A, Zheng W, Martinez ED, Westwick JK, Austin CP, Inglese J. 2006. Fluorescent protein-based cellular assays analyzed by laser-scanning microplate cytometry in 1536-well plate format. Methods Enzymol 414:566-89. doi:10.1016/S0076-6879(06)14029-X
PROTOCOL TABLE (as described by Inglese et al., 2007) SEQUENCE No. (e.g., 1, 2, 3, etc.); […] (e.g., Cells, Incubation, Reagent, etc.); VALUE; DESCRIPTION 0; Compounds; 25 nl; Follow-up compounds dispensed at 25 nl/well with Labcyte Echo 655 acoustic dispenser in triplicate Aurora ChemLib 1536K black/clear bottom, low base, TC 1536-well plates (00019324). Also dispensed 25 nl/well DMSO control, ruxolitinib IFN-b inhibitor control titration, and digitonin cytotoxic control 1a; Cells; 5 uL; Multidrop Combi (Thermo Scientific) to seed 125 cells/well into eight plates in 5 ul/well of iHSKM growth medium (GM) without dexamethasone into columns 1+2. Add metal lids with gas-exchange holes 1b; Cells; 5 uL; Multidrop Combi (Thermo Scientific) to seed 125 cells/well into eight plates in 5 ul/well of iHSKM GM without dexamethasone + 4 ng/ml IFN-b into columns 3 - 48. […]
Background: In qHTS, concentration-response curves come from the screen itself.
With `CN1CCN(C(=O)c2ccc3cc(CCNc4ncnc5ccc(C#N)cc45)ccc3c2)CC1`, the Potency entry is “inactive”. Next, `O=C(Nc1cn[nH]c1-c1nc2ccc(CN3CCOCC3)cc2[nH]1)NC1CC1`: “inactive”; `CC(C)c1cc(C(=O)N2Cc3ccc(CN4CCN(C)CC4)cc3C2)c(O)cc1O`: “inactive”. Consider `CNC(=O)c1cc(Oc2ccc(NC(=O)Nc3cc(C(C)(C)C)nn3-c3ccc4ncccc4c3)c(F)c2)ccn1`, for which the Potency entry was “inactive”. Next, `O=C(CCCCCCC(=O)Nc1ccccc1)NO`: “inactive”; `Nc1nc(Nc2ccc(S(N)(=O)=O)cc2)nn1C(=O)c1c(F)cccc1F`: “inactive”; `CCc1cnn2c(NCc3ccc[n+]([O-])c3)cc(N3CCCC[C@H]3CCO)nc12`: “inactive”.

In the case of `COc1ccc(CNc2nc(N(CCO)CCO)nc3c2ncn3C(C)C)cc1`, the Potency result was “inactive”. The same measure for `COc1nnc2ccc(N3CCC(c4ccc(OCCN5CCN(C)C(=O)[C@H]5C)cc4)CC3)nn12`: “inactive”. Next, `CC(=O)c1cnc2ccc(-c3cc(Cl)c(O)c(Cl)c3)nc2c1NC1CCC(CN(C)C)CC1` (stereo not given): 14.5 µM (active); `CC(C)c1cc(-c2n[nH]c(=O)n2-c2ccc3c(ccn3C)c2)c(O)cc1O`: “inactive”. Consider `CCCC(=O)O[C@]1(C(=O)CO)CC[C@H]2[C@@H]3CCC4=CC(=O)CC[C@]4(C)[C@H]3[C@@H](O)C[C@@]21C`, for which the Potency entry was “inactive”. The same measure for `CCOc1cc2ncc(C#N)c(Nc3ccc(F)c(Cl)c3)c2cc1NC(=O)/C=C/CN(C)C`: 16.2 µM (active); for `COc1cc(F)ccc1-c1ncnc(Nc2cccc(CS(C)(=N)=O)c2)n1` (stereo not given): “inactive”.

On to `Cc1cc(O)c(-c2ccc([C@@H](C)CN(C)C)cc2)c2c1[nH]c(=O)c1sccc12`, for which the Potency entry is “inactive”.

On to `CN1CCC(c2c(O)cc(O)c3c(=O)cc(-c4ccccc4Cl)oc23)C1CO` (stereo not given), for which the Potency entry is “inactive”. The same measure for `CCS(=O)(=O)Nc1ccc(Oc2ccc(F)cc2F)c(-c2cn(C)c(=O)c3[nH]ccc23)c1`: “inactive”; for `CC(C)CC(=O)Nc1n[nH]c2c1CN(C(=O)C1CCN(C)CC1)C2(C)C`: “inactive”. The same measure for `CC1(C)CC(=O)c2c(C(F)(F)F)nn(-c3ccc(C(N)=O)c(NC4CCC(OC(=O)CN)CC4)c3)c2C1` (stereo not given): “inactive”; for `COc1ccc(-c2nc(N3CCOCC3)c3sc(CN(C)c4ncc(C(=O)NO)cn4)cc3n2)cn1`: “inactive”.

With `CC(C)(C)c1ccc(S(=O)(=O)/C=C/C#N)cc1`, the Potency was 3.24 µM (active). Take `COC(=O)N[C@@H](C)CNc1nccc(-c2cn(C(C)C)nc2-c2cc(Cl)cc(NS(C)(=O)=O)c2F)n1`: the Potency entry was “inactive”. The same measure for `COc1ncc(Nc2ncc(C(C)N3CCN(S(C)(=O)=O)CC3)cc2-c2nc(C)nc(N)n2)cc1F` (stereo not given): “inactive”; for `Cc1ccc(NC(=O)NCc2ccc3c(c2)CN(C2CCC(=O)NC2=O)C3=O)cc1Cl` (stereo not given): “inactive”.

For `CC(=O)OCC(=O)[C@@]1(O)CC[C@H]2[C@@H]3CCC4=CC(=O)C=C[C@]4(C)[C@H]3[C@@H](O)C[C@@]21C`, the Potency result was “inactive”. `CO[C@@H]1[C@@H](O)[C@H](O)[C@@H](n2c3c(Cl)cccc3c3c4c(c5c6cccc(Cl)c6[nH]c5c32)C(=O)NC4=O)O[C@H]1CO`: the Potency result is “inactive”. The same measure for `Cn1cc(CNCC2CCN(c3ncc(C(=O)NO)cn3)CC2)c2ccccc21`: “inactive”; for `CC[C@@]1(O)C(=O)OCc2c1cc1n(c2=O)Cc2cc3cc(O)ccc3nc2-1`: “inactive”.

On to `Cc1nc(Nc2n[nH]c3c2CN(C(=O)N[C@H](CN(C)C)c2ccccc2)C3(C)C)c2sccc2n1`, for which the Potency entry was “inactive”. Next, `CC(C)(C)c1cnc(CSc2cnc(NC(=O)C3CCNCC3)s2)o1`: “inactive”. The same measure for `CCCCC(=O)OCC(=O)[C@H]1[C@H](C)C[C@H]2[C@@H]3C[C@H](F)C4=CC(=O)C=C[C@]4(C)[C@@]3(F)[C@@H](O)C[C@@]21C`: “inactive”; for `CC(=O)c1ccc2c(c1)c1cc(C(C)=O)ccc1n2CCNC(C)C`: “inactive”; for `CC(C)c1nn(-c2c(Cl)cccc2Cl)c2nc(Cc3ccc(OCCO)cc3)[nH]c(=O)c12`: “inactive”. Regarding `Cc1ccc([N+](=O)[O-])cc1S(=O)(=O)N(C)/N=C/c1cnc2ccc(Br)cn12`, the Potency result was “inactive”. The same measure for `N#CC[C@H](C1CCCC1)n1cc(-c2ncnc3[nH]ccc23)cn1`: “inactive”; for `CCc1c2c(nc3ccc(O)cc13)-c1cc3c(c(=O)n1C2)COC(=O)[C@]3(O)CC`: “inactive”; for `O=C(/C=C/c1ccc2ccc(C(F)(F)F)cc2n1)c1ccncc1`: 3.64 µM (active). The same measure for `CS[C@H]1SC[C@@H]2C(=O)N(C)[C@H](C(C)C)C(=O)OC[C@H](NC(=O)c3cnc4ccccc4n3)C(=O)N[C@H](C)C(=O)N(C)[C@H]1C(=O)N(C)[C@H](C(C)C)C(=O)OC[C@H](NC(=O)c1cnc3ccccc3n1)C(=O)N[C@H](C)C(=O)N2C`: “inactive”; for `COc1c(C)cnc(Cn2cnc3c(Cl)nc(N)nc32)c1C`: “inactive”. As for `Cc1[nH]c2ccccc2c1CCNCc1ccc(/C=C/C(=O)NO)cc1`, the Potency result was “inactive”.
